The list is not random: actives were taken first. Their share in the collection is about 6.3%.
Mdm2-MdmX inh – inhibitors of human Mdm2/MdmX interaction | O15151+Q00987 | SaOS-2 split-luciferase Mdm2/MdmX complementation, luminescence | inhibition, % at 8 µM | actives 3% (n = 330,000);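 active means inhibition of at least 50% at 8 µM in the primary screen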
MPTP block – permeability transition pore inhibition. isolated mouse mitochondria, Ca2+ swelling absorbance, 30 min. inhibition, % at 10 µM. actives 1.4% (n = 360,000);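 active means inhibition of 50% or more, scaled per plate between neutral and stimulator controls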;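 further: 0% = DMSO wells given calcium and 100% = 1 mM EGTA wells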
tim10-1 inh – inhibits growth of tim10-1 mutant yeast. S. cerevisiae tim10-1 ts strain growth, BacTiter-Glo, 24 h. inhibition, % at 20 µM. actives 2.2% (n = 330,000);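 active means inhibition of at least 40%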;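 further: mutant grown at 25 °C; 0% = DMSO wells with yeast and 100% = wells holding no yeast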
TIM10 inh – TIM10 yeast growth inhibition; S. cerevisiae TIM10 strain growth, BacTiter-Glo luminescence, 24 h; inhibition, % at 10 µM; actives 1.4% (n = 330,000); AID 463195;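 active means inhibition of 40% or more at the single tested concentration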;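 further: wild-type TIM10 isogenic control strain grown at permissive 25 °C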
tim23-1 inh – growth inhibitors of tim23-1 mutant yeast | S. cerevisiae tim23-1 growth, BacTiter-Glo luminescence, 24 h | inhibition, % at 20 µM | actives 1.3% (n = 330,000) | AID 463212;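 active means growth inhibition of the mutant yeast at or above 50%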;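 further: temperature-sensitive mutant grown at 25 °C; plate controls were DMSO-treated mutant yeast for no effect and medium wells lacking yeast for full effect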
Mdm2-MdmX conf – human Mdm2/MdmX binding inhibition, confirmed; inhibition, % at 8 µM; actives 55% (n = 10,000); luminescent assay; shares compounds with Mdm2-MdmX inh; in the data active means inhibition above about 40%
Full FLuc ctr – counter-screen for Mdm2/MdmX inhibitors: full-length luciferase | shares compounds with Mdm2-MdmX inh | SaOS-2 full-length luciferase counterscreen, luminescence | inhibition, % at 8 µM | actives 77% (n = 6,200) | AID 504607;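 active means mean inhibition at 8 µM reaching about 37%, which flags the compound as non-specific, limit read from the data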;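 further: p53-null SaOS-2 cells with luciferase driven by a doxycycline-inducible promoter; compound on cells about two nights before reading with doxycycline added after day one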
Active calls of the source: *.

What do the screens show for `O=C(Nc1ncccn1)C12CC3CC(CC(C3)C1)C2`?
Mdm2-MdmX inh: -0.2; MPTP block: 1.2; tim10-1 inh: 11.1; TIM10 inh: -7.9; tim23-1 inh: 9.7

What do the screens show for `CN(C)CCC(=O)N1c2ccccc2Sc2ccc(Cl)cc21`?
Mdm2-MdmX inh: 23.8; MPTP block: -1.2; tim10-1 inh: 12.8; TIM10 inh: -1.2; tim23-1 inh: 16.7

How did O=C(CCl)Nc1ccc(-c2ccccc2)cc1 do in these assays?
Mdm2-MdmX inh: 96.0*; MPTP block: 0.7; tim10-1 inh: -2.7; TIM10 inh: 7.7; tim23-1 inh: 21.1; Mdm2-MdmX conf: 98.7*; Full FLuc ctr: 50.3*

What do the screens show for `CC1(C(=O)Nc2ccc3c(c2)OCCO3)CCN1C(=O)Cc1ccc(-c2ccccc2)cc1` (centres undefined)?
MPTP block: 1.4

Results for COc1cccc(N2C(=O)C3CCCN3C2c2ccc(N(C)C)cc2)c1 (centres undefined) ?
Mdm2-MdmX inh: 13.9; MPTP block: -4.0; tim10-1 inh: -16.0; TIM10 inh: 5.2; tim23-1 inh: -16.3

Results for Cc1ccccc1C1N=C2Oc3ccccc3C=C2C(=O)N1 (centres undefined) ?
MPTP block: -1.3

What do the screens show for `CCN1CCN(Cc2ccc(NC(=O)c3ccc(C)c(NC(=O)c4cccc5[nH]ccc45)c3)cc2C(F)(F)F)CC1`?
Mdm2-MdmX inh: 55.3*; MPTP block: -2.0; tim10-1 inh: -17.7; TIM10 inh: -9.4; tim23-1 inh: -12.0; Mdm2-MdmX conf: 24.8

How did COc1cc(/C=N/NC(=O)c2cncc(Br)c2)cc([N+](=O)[O-])c1O do in these assays?
Mdm2-MdmX inh: 55.6*; MPTP block: 3.9; tim10-1 inh: 2.1; TIM10 inh: -48.8; tim23-1 inh: -8.4; Mdm2-MdmX conf: 49.9*; Full FLuc ctr: 47.5*

Results for COc1ccccc1Nc1c2c(nc3ccccc13)CCC2 ?
Mdm2-MdmX inh: 55.7*; MPTP block: -0.5; tim10-1 inh: 3.0; TIM10 inh: -1.2; tim23-1 inh: -30.1; Mdm2-MdmX conf: 52.7*; Full FLuc ctr: 58.2*

What do the screens show for `COc1cc(-c2c(CCO)sc3ccccc23)cc(OC)c1OC`?
MPTP block: 0.3

What do the screens show for `CCCc1nc2ccc(C)cn2c1Cc1ccsc1`?
MPTP block: -0.1

How did COc1ccc2cc(C)c3nnc(SCC(=O)Nc4nc(-c5ccc(F)cc5)cs4)n3c2c1 do in these assays?
Mdm2-MdmX inh: 86.4*; MPTP block: 3.1; tim10-1 inh: 11.9; TIM10 inh: -0.2; tim23-1 inh: -16.3; Mdm2-MdmX conf: 25.1

Results for COCCCNC(=S)N/N=C/c1ccc(OC)cc1 ?
Mdm2-MdmX inh: 1.8; MPTP block: 1.7; tim10-1 inh: 25.1; TIM10 inh: 27.3; tim23-1 inh: 30.0

How did COC(=O)c1nn(-c2ccc3c(c2)CCN3C(C)=O)cc1O do in these assays?
Mdm2-MdmX inh: 50.7*; MPTP block: -2.7; tim10-1 inh: 9.8; TIM10 inh: 15.4; tim23-1 inh: 9.1; Mdm2-MdmX conf: 67.8*; Full FLuc ctr: 31.0

How did O=C(Nc1ccc2c(c1)OCCO2)C(c1ccccc1)n1c(=O)c(-c2ccco2)nc2ccccc21 (centres undefined) do in these assays?
MPTP block: 0.4

How did Cc1cn([C@H]2C[C@H](O)[C@@H](CNCc3ccc(F)c(N4CCOCC4)c3)O2)c(=O)[nH]c1=O do in these assays?
MPTP block: -1.1

What do the screens show for `Cc1ccc(NC(=O)Cn2c(O)c(N=NC(N)=S)c3ccccc32)cc1`?
Mdm2-MdmX inh: 51.2*; MPTP block: -0.2; tim10-1 inh: -36.8; TIM10 inh: -13.0; tim23-1 inh: -17.6; Mdm2-MdmX conf: 32.1; Full FLuc ctr: 64.8*

How did COc1ccc(/C=N/NC(=O)c2nc(-c3ccccc3)cc(-c3ccccc3)n2)cc1O do in these assays?
Mdm2-MdmX inh: 56.0*; MPTP block: -1.8; tim10-1 inh: 18.3; TIM10 inh: 22.2; tim23-1 inh: -9.3; Mdm2-MdmX conf: 33.4; Full FLuc ctr: 120.6*

What do the screens show for `COc1ccc(CCC2=NCCN2C(CC(C)C)c2nc3ccccc3[nH]2)cc1` (centres undefined)?
MPTP block: -0.4

How did Cc1ccc(-c2ccc(SCC(=O)c3ccccc3)nn2)cc1 do in these assays?
Mdm2-MdmX inh: -47.4; MPTP block: 1.2; tim10-1 inh: 3.8; TIM10 inh: 25.2; tim23-1 inh: 22.5

What do the screens show for `CCC(C)[C@H](NC(=O)N1CC(=O)Nc2ccccc21)C(=O)Nc1ccccc1C` (some centres undefined)?
Mdm2-MdmX inh: 67.0*; MPTP block: -0.5; tim10-1 inh: 1.4; TIM10 inh: 1.9; tim23-1 inh: 7.6; Mdm2-MdmX conf: 64.1*; Full FLuc ctr: 39.1*

Results for Cc1c(C(=O)N/N=C/c2c(O)ccc3ccccc23)nnn1-c1nonc1N ?
Mdm2-MdmX inh: 67.2*; MPTP block: 0.0; tim10-1 inh: 3.3; TIM10 inh: 14.9; tim23-1 inh: -18.6; Mdm2-MdmX conf: 81.2*; Full FLuc ctr: 52.2*

What do the screens show for `CSc1nc2ccc3nc(NC(=O)c4ccc(C)cc4)sc3c2s1`?
Mdm2-MdmX inh: 61.3*; MPTP block: 1.9; tim10-1 inh: 12.5; TIM10 inh: -10.4; tim23-1 inh: 0.2; Mdm2-MdmX conf: 26.3

Results for COc1ccccc1N1CCN(c2ccnc3cc(Cl)ccc23)CC1 ?
Mdm2-MdmX inh: 56.0*; MPTP block: 0.2; tim10-1 inh: 12.1; TIM10 inh: 17.2; tim23-1 inh: 44.8; Mdm2-MdmX conf: 64.0*; Full FLuc ctr: 54.9*

What do the screens show for `CCN1CCN(c2ccc(S(=O)(=O)N3CCCCC3)cc2NC(=O)c2ccc([N+](=O)[O-])s2)CC1`?
Mdm2-MdmX inh: 70.5*; MPTP block: 16.8; tim10-1 inh: 2.9; TIM10 inh: -0.2; tim23-1 inh: 19.8; Mdm2-MdmX conf: 58.7*; Full FLuc ctr: 82.0*

How did C=C1C(=O)O[C@@H]2C[C@@H](C)[C@@H]3C=CC(=O)[C@@]3(C)[C@@H](OC(C)=O)[C@H]12 do in these assays?
Mdm2-MdmX inh: 100.3*; tim10-1 inh: 32.5; TIM10 inh: 28.9; tim23-1 inh: 26.2; Mdm2-MdmX conf: 99.6*; Full FLuc ctr: 51.3*

Results for Cn1cc([N+](=O)[O-])c(C(=O)Nc2ccc(Br)cn2)n1 ?
Mdm2-MdmX inh: 55.9*; MPTP block: 0.5; tim10-1 inh: 1.1; TIM10 inh: -7.6; tim23-1 inh: 16.1; Mdm2-MdmX conf: 43.5*; Full FLuc ctr: 90.3*

Source: PubChem BioAssay (Sanford-Burnham Center for Chemical Genomics)
